Laboratory results reported in PubChem BioAssay (NCATS).
Results filed as inconclusive are left out. Calls of active or inactive are those of the source. The call rests on the fitted dose curve; in most records, active means well fitted curve in the direction sought with a large enough effect; inconclusive means small, poorly fitted or top-dose-only effect, or another doubt; inactive means no such curve, though single readings can be large; an effect the other way counts as inactive or inconclusive.

System: Zika virus NS2B-NS3 protease (linked construct)
Experiment: Confirmatory screen NINDS AMC qHTS for Zika virus inhibitors (AID 1347152); further: nearly all actives have a fitted effect of over 70% in size;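 on activity change, negative = inhibition: top concentration of the series differs between compounds; 0% = no-inhibitor control and -100% = no-enzyme control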
Conditions: Purified linked NS2B-NS3, AMC substrate fluorescence; series mostly up to 56.6 µM; activity change, negative = inhibition: at the top concentration
How it was run: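 IC50s from 4-parameter Hill fits of percent inhibition, based on AMC fluorescence gain (340/450 nm) over 15 min with 10 microM Bz-Nle-KRR-AMC. Enzyme: 1 nM linked NS2B-NS3 in Tris-HCl pH 8.0; 15-min compound preincubation.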
Potency means the concentration at half of the fitted maximal effect.

Row | Compound | Potency | activity change, negative = inhibition
1 | Cc1nc(C2CCCCC2)c(-c2ccc(S(N)(=O)=O)c(F)c2)o1 | 24.1 µM (active) | 
2 | O=C(Nc1ccc(S(=O)(=O)N2CCOCC2)cc1)c1cc(Cl)ccc1NS(=O)(=O)c1ccc(Cl)s1 | 17.1 µM (active) | 
3 | N[C@@H](Cc1cc(I)c(O)c(I)c1)C(=O)O |  | 7.58% (inactive)
4 | CCOC(=O)Cn1cccc1-c1nc(-c2ccc(OC)cc2)c(-c2ccc(OC)cc2)s1 | 24.1 µM (active) | 
5 | CCC(=O)O[C@H]1[C@H](O[C@@H]2[C@@H](C)[C@H](O[C@H]3C[C@@](C)(OC)[C@@H](O)[C@H](C)O3)[C@@H](C)C(=O)O[C@H](CC)[C@@](C)(O)[C@H](O)[C@@H](C)C(=O)[C@H](C)C[C@@]2(C)O)O[C@H](C)C[C@@H]1N(C)C | 13.6 µM (active) | 

System: Zika virus NS2B-NS3 protease (unlinked complex)
Experiment: Confirmatory screen GU AMC qHTS for Zika virus inhibitors (AID 1347153); further: nearly all actives have a fitted effect of over 70% in size;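 on Potency: enzyme at 25 nM with substrate at 10 µM below its Km of 18.3 µM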;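 on activity, negative = inhibition: percent inhibition with 0% = no inhibitor control and 100% = no enzyme control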
Conditions: Recombinant NS2B-NS3 protease, AMC substrate fluorescence; series mostly up to 57.1 µM; activity, negative = inhibition: at the top concentration
Description: Assay Submitters (PI): Avindra Nath, Ph.D., National Institute of Neurological Disorders and Stroke (NINDS), Bethesda, MD Radhakrishnan Padmanabhan, Ph.D., Georgetown University (GU), Washington D.C. Zika Virus causes congenital defects, including microcephaly and is associated with Guillain-Barre syndrome, eningoencephalitis and myelitis in infected adult. […] Using a target-based approach, we hope to establish a screening paradigm to uncover novel, cell-active NS2B-NS3 protease (Zika Virus) specific inhibitors from NCATS' collection of small molecules using qHTS. […] Active compounds in the primary screen are re-acquired and re-screened to confirm NS2B-NS3 protease inhibition. Early Translation Branch (ETB) National Center for Advancing Translational Sciences (NCATS), Rockville, MD National Institute of Health (NIH), Bethesda, Maryland
Materials: Padmanabhan lab provided the NS2B hydrophilic domain and NS3 protease domain in a noncovalent complex used for the unlinked assay. Control compound aprotinin is obtained from Thermo Scientific (#78432; Waltham, Massachusetts). NS2B-NS3 AMC substrate (Bz-Nle-Lys-Arg-Arg-AMC; Nle-KRR-AMC) purchased from Bachem (#I-1995; Torrance, CA). Ac-VKTGKR-AMC purchased from Genscript or Bachem, Ac-FAAGKR-AMC purchased from Genscript, Ac-GLVKRR-AMC purchased from Genscript, Ac-LKKR-AMC purchased from Genscript. […] Plates were then read immediately on a ViewLux High-throughput CCD imager (PerkinElmer, Waltham, MA) equipped with standard UV fluorescence optics (340(30) nm excitation, 450(20) nm emission) then incubated (room temperature, protected from light) for 15 minutes (~20% conversion). The change in fluorescence intensity over the 15-minute reaction period was normalized against no-inhibitor and no-enzyme controls and the resulting percent inhibition data were fitted to a 4-parameter Hill equation. […]

Row | Compound | Potency | activity, negative = inhibition
6 | O=C(Nc1ccc(S(=O)(=O)N2CCOCC2)cc1)c1cc(Cl)ccc1NS(=O)(=O)c1ccc(Cl)s1 | 17.1 µM (active) | 
7 | N[C@@H](Cc1cc(I)c(O)c(I)c1)C(=O)O |  | 2.37% (inactive)
8 | CCC(=O)O[C@H]1[C@H](O[C@@H]2[C@@H](C)[C@H](O[C@H]3C[C@@](C)(OC)[C@@H](O)[C@H](C)O3)[C@@H](C)C(=O)O[C@H](CC)[C@@](C)(O)[C@H](O)[C@@H](C)C(=O)[C@H](C)C[C@@]2(C)O)O[C@H](C)C[C@@H]1N(C)C | 19.2 µM (active) | 

System: Zika virus NS2B-NS3 protease
Experiment: Primary screen GU AMC qHTS for Zika virus inhibitors (AID 1347154); further: nearly all actives have a fitted effect of over 70% in size;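 on activity change, negative = inhibition: 0% = no-inhibitor control and -100% = no-enzyme control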
Conditions: Zika NS2B-NS3 unlinked protease, AMC fluorogenic substrate; series mostly up to 54.1 µM; activity change, negative = inhibition: at the top concentration
How it was run: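 Unlinked Zika NS2B hydrophilic domain–NS3 protease complex at 25 nM in 10 mM Tris-HCl pH 8.0, 0.01% Tween 20, with an AMC peptide substrate. Fluorescence change (340/450 nm) over 15 min at room temperature, normalized to controls, fitted to 4-parameter Hill.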

Row | Compound | activity change, negative = inhibition | Potency
9 | CCOc1ccc(NS(=O)(=O)c2ccc(N)cc2)nn1 | 0.388% (inactive) | 
10 | Cc1cc(O)c(C)c(C)c1O | -0.406% (inactive) | 
11 | O=C(c1ccco1)N1CCNCC1 | 0.975% (inactive) | 
12 | O=C(O)c1cn(C2CC2)c2cc(Cl)c(F)cc2c1=O | 0.101% (inactive) | 
13 | CC(=O)Nc1ccc(S(=O)(=O)Nc2cc(C)on2)cc1 | 0.421% (inactive) | 
14 | CCc1cc2cc(OC)c(OC)cc2c(Cc2ccccc2)n1 | -11.7% (inactive) | 
15 | CN1CC[C@H](c2c(O)cc(O)c3c(=O)cc(-c4ccccc4Cl)oc23)[C@H](O)C1 | 1.99% (inactive) | 
16 | N#CSCC(=O)O | 3.82% (inactive) | 
17 | Cc1nc(C2CCCCC2)c(-c2ccc(S(N)(=O)=O)c(F)c2)o1 |  | 14.4 µM (active)
18 | CCOC(=O)C(=O)CCCCCCl | 0.643% (inactive) | 
19 | CC(COc1ccccc1)NN (stereo not drawn) | 1.79% (inactive) | 
20 | O=C(Nc1ccc(S(=O)(=O)N2CCOCC2)cc1)c1cc(Cl)ccc1NS(=O)(=O)c1ccc(Cl)s1 |  | 14.4 µM (active)
21 | CC(=O)N(CC(=O)N(C)C)c1ccccc1 | 0.227% (inactive) | 
22 | CCOC(=O)N1CCC(Nc2ccc(Cl)cc2N)CC1 | -18.6% (inactive) | 
23 | CC(C)(C)CC(=O)OCC(=O)[C@@]1(O)CC[C@H]2[C@@H]3CCC4=CC(=O)C=C[C@]4(C)[C@H]3[C@@H](O)C[C@@]21C | -5.76% (inactive) | 
24 | COc1ccccc1OCC1CNC(=O)O1 (stereo not drawn) | -1.97% (inactive) | 
25 | N#Cc1cc(NC(=O)C(=O)O)c(Cl)c(NC(=O)C(=O)O)c1 | 4.1% (inactive) | 

Row | Compound | activity change, negative = inhibition | Potency
26 | O=C(O)c1ccccc1S | -1.63% (inactive) | 
27 | NS(=O)(=O)c1ccc(N2CCCCS2(=O)=O)cc1 | 1.19% (inactive) | 
28 | CCOC(=O)O[C@]1(C(=O)OCCl)CC[C@H]2[C@@H]3CCC4=CC(=O)C=C[C@]4(C)[C@H]3[C@@H](O)C[C@@]21C | 1.59% (inactive) | 
29 | CCOC(=O)NNc1nncc2ccccc12 | -5.15% (inactive) | 
30 | CCN(CC)CC(=O)Oc1ccc(NC(C)=O)cc1 | 2.57% (inactive) | 
31 | CN1CC(=O)N2[C@H](c3ccc4c(c3)OCO4)c3[nH]c4ccccc4c3C[C@@H]2C1=O | 1.29% (inactive) | 
32 | CN(C)CCN1CCN(c2cccc(Cl)c2)C1=O | 4.99% (inactive) | 
33 | COc1cc2c(cc1OC)C(=O)CC2 | -9.3% (inactive) | 
34 | O=C(CO)[C@@H](O)[C@H](O)[C@@H](O)CO | -1.46% (inactive) | 
35 | C1=CC2C3C=CC(C3)C2C1 (stereo not drawn) | 0.367% [at 104 µM] (inactive) | 
36 | CC1(C)O[C@@H]2C[C@H]3[C@@H]4CCC5=CC(=O)C=C[C@]5(C)[C@@]4(F)[C@@H](O)C[C@]3(C)[C@]2(C(=O)CO)O1 | 2.36% (inactive) | 
37 | OCCOCCN1CCN(C(c2ccccc2)c2ccc(Cl)cc2)CC1 (stereo not drawn) | -10.9% (inactive) | 
38 | CCCCCC1Nc2cc(C(F)(F)F)c(S(N)(=O)=O)cc2S(=O)(=O)N1 (stereo not drawn) | -11.6% (inactive) | 
39 | COC(=O)/C=C(/C)N | 5.77% (inactive) | 
40 | O=C(O)[C@@H](O)[C@H](O)[C@H](O)[C@@H](O)C(=O)O | -3.68% (inactive) | 
41 | c1ccc(C(O[C@H]2CCCN(CCc3ccc4c(c3)OCO4)C2)c2ccccc2)cc1 |  | inactive
42 | O=[N+]([O-])c1ccc(O)c2ncccc12 | -15.2% (inactive) | 

System: not listed separately
Experiment: Confirmatory screen NINDS Rhodamine qHTS for Zika virus inhibitors (AID 1347161); further: nearly all actives have a fitted effect of over 60% in size
Conditions: purified enzyme assay, Rhodamine110 substrate fluorescence, 15 min; series mostly up to 22.2 µM; activity change, negative = inhibition: at the top concentration
How it was run: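 Enzyme (25 nM, linked NS2B-NS3) was preincubated 15 min with compound in 10 mM Tris-HCl pH 8.0, 0.01% Tween 20. Rhodamine110 substrate (1.5 microM) was then added and fluorescence read at start and after 15 min.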

Row | Compound | Potency
43 | O=C(Nc1ccc(S(=O)(=O)N2CCOCC2)cc1)c1cc(Cl)ccc1NS(=O)(=O)c1ccc(Cl)s1 | 1.75 µM (active)
44 | CCOC(=O)Cn1cccc1-c1nc(-c2ccc(OC)cc2)c(-c2ccc(OC)cc2)s1 | 11.1 µM (active)
45 | CCC(=O)O[C@H]1[C@H](O[C@@H]2[C@@H](C)[C@H](O[C@H]3C[C@@](C)(OC)[C@@H](O)[C@H](C)O3)[C@@H](C)C(=O)O[C@H](CC)[C@@](C)(O)[C@H](O)[C@@H](C)C(=O)[C@H](C)C[C@@]2(C)O)O[C@H](C)C[C@@H]1N(C)C | 2.78 µM (active)

System: Zika virus NS2B-NS3 protease (linked)
Experiment: 384 well plate NINDS AMC confirmatory qHTS for Zika virus inhibitors (AID 1347163); further: nearly all actives have a fitted effect of over 50% in size;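 on activity change, negative = inhibition: fluorescence of AMC released from Ac-VKTGKR-AMC peptide cleaved by the protease; top concentration of the series differs between compounds; 0% = no-inhibitor control and -100% = no-enzyme control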
Conditions: Recombinant NS2B-NS3 protease, Ac-VKTGKR-AMC fluorescence; series mostly up to 100 µM; activity change, negative = inhibition: at the top concentration
How it was run: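 Linked protease 5/30/60 nM final; cpds up to 1 mM final, ~15 min preinc. Substrate Ac-VKTGKR-AMC 30 microM final. RT, dark, 25 min; FI ex 355/em 460; normalized to no-enzyme/no-inhibitor ctrls.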

Row | Compound | activity change, negative = inhibition | Potency
46 | O=C(Nc1ccc(S(=O)(=O)N2CCOCC2)cc1)c1cc(Cl)ccc1NS(=O)(=O)c1ccc(Cl)s1 | 548% (inactive) | 
47 | CCOC(=O)Cn1cccc1-c1nc(-c2ccc(OC)cc2)c(-c2ccc(OC)cc2)s1 | 853% (inactive) | 
48 | CCC(=O)O[C@H]1[C@H](O[C@@H]2[C@@H](C)[C@H](O[C@H]3C[C@@](C)(OC)[C@@H](O)[C@H](C)O3)[C@@H](C)C(=O)O[C@H](CC)[C@@](C)(O)[C@H](O)[C@@H](C)C(=O)[C@H](C)C[C@@]2(C)O)O[C@H](C)C[C@@H]1N(C)C |  | 355 µM (active)
